Shiga inhibitor – Shiga toxin inhibition | Vero cells, Shiga toxin protein synthesis inhibition reporter | inhibition, % at 38.7 µM | 9.2% of 290,000 active | AID 2315; in the data active means inhibition mostly above about 28%, no sharp cut-off; inactive means mostly below about 43%; further: 0% is about no effect
NS1 inh – influenza NS1 inhibition | Potency, µM (series often up to 46.1 µM), for inactives: at the highest dose activity, positive = more growth | 0.4% of 270,000 active | AID 2326; calls by dose curve; further: potency means the concentration at half of the fitted maximal effect; actives are rising curves; nearly all actives have a fitted effect of over 50% in size
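Compounds were scored for reversing the slow growth caused by influenza A NS1 in S. cerevisiae, measured by optical density at 600 nm. Assay medium contained 2% galactose at pH 6.0; NS1-free yeast of the same strain were the positive control.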
Pf growth 96h – P. falciparum growth inhibition at 96 hour, primary screen for plastid delayed-death inhibitors; P. falciparum luciferase reporter growth, 96 h; AID 504834; Potency, µM (series often up to 28.7 µM), inactives show at the highest dose activity change, negative = inhibition, actives largely listed as inhibitors; 6.9% of 320,000 active; further: potency means the concentration at half of the fitted maximal effect; on the % scale 0 is the no-effect control and ±100 the full control effect
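Infected RBCs, 2% Hct / 0.05% parasitemia final; luciferase-reporter P. falciparum; cpd 96 h, 37 C, 5% CO2; luciferase detection reagent; luminescence.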
SARS PLpro yeast-1 – inhibitors of SARS-CoV papain-like protease in yeast. S. cerevisiae expressing SARS-CoV PLpro, growth rescue. Potency, µM (series often up to 32.9 µM), inactives show top-dose activity, positive = growth rescue, most hits filed as activators. 0.19% of 330,000 active. AID 485353; calls by dose curve; further: potency means the concentration at half of the fitted maximal effect; 0% is about no effect; nearly all actives have a fitted effect of over 55% in size
Pf growth 48h – P. falciparum growth inhibition at 48 hours (one generation); P. falciparum luciferase growth in erythrocytes, 48 h; Potency, µM (highest dose often 28.7 µM), for the others: top-dose activity change, negative = inhibition, usual class: inhibitors; 5.9% of 310,000 active; AID 504832; further: potency means the concentration at half of the fitted maximal effect; on the % scale 0 is the no-effect control and ±100 the full control effect
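Read-out is firefly luciferase luminescence from an integrated reporter in P. falciparum, so falling signal marks reduced parasite growth. Infected erythrocytes were at 2% hematocrit and 0.1% parasitemia (final) in Albumax-supplemented RPMI 1640.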
CHX counter – affects cycloheximide protein synthesis inhibition readout, counter-screen; cell reporter, cycloheximide protein synthesis inhibition counterscreen; max response, %; 12% of 300,000 active; in the data active means max response mostly above about 13%, no sharp cut-off; inactive means mostly below about 14%; further: read at 38.3 µM for the half of the compounds with a filed dose; 0% is about no effect
SARS PLpro yeast-2 – Validates SARS-CoV PLpro inhibitor hits in yeast; shares compounds with SARS PLpro yeast-1; yeast expressing SARS-CoV PLpro, growth phenotype rescue; calls only; 19% of 1,000 active; call rule not given here
* marks the source's active call; other numbers are inactive results; i = inactive; ? = inconclusive; . = no result given; + = active, no number; [ ] = another dose, or the depositor's remark. In the library only some 21% were active in any assay of this set; here they are far more common. Unless noted, the call rests on the fitted dose curve; in most records, active means well fitted inhibition curve with a large enough effect; inconclusive means small, poorly fitted or top-dose-only effect, or another doubt; inactive means no such curve, though single readings can be large or run the other way.

SMILES	Shiga inhibitor	NS1 inh	Pf growth 96h	SARS PLpro yeast-1	Pf growth 48h	CHX counter	SARS PLpro yeast-2
Cc1ccc(N=C2NC(=O)/C(=C\c3cccs3)S2)cc1C	72*	-5%	?	?	18%	28*	i
COc1ccc(C)cc1NC(=O)CNC(=O)c1sc2ccccc2c1Cl	.	.	77%	3%	17%	.	.
Cc1c(O)c2cccnc2[nH]c1=O	-2	12%	42%	3.5µM*	-8%	2	i
O=C(CC(Nc1ccc(F)cc1)c1ccccc1)c1ccccc1 (stereo not drawn)	91*	0%	63%	3.2µM*	18%	31*	i
Cc1ccc2nc(-c3ccc(-c4cccc(Cl)c4)cc3)c(NCc3ccccc3)n2c1	.	.	0%	-2%	?	.	.
COc1cc(NS(=O)(=O)c2ccc(NC(=O)COc3ccc(C)cc3)cc2)nc(OC)n1	13	-22%	15%	11µM*	?	-2	i
N#CC1=C(S)N=C(N)C(c2nc(-c3ccccc3)cs2)C12CCCC2 (stereo not drawn)	-5	22%	.	3%	?	10	.
CCOC(=O)c1sc(NC(=O)CC)nc1C	19	.	20%	-1%	-3%	12	.
Cc1ccc(NC(=O)CCNS(=O)(=O)c2ccc(Br)cc2)cc1S(=O)(=O)N1CCOCC1	.	.	?	?	?	.	i
COc1ccc(C(NC(=O)C(C)C)c2c(O)ccc3ccccc23)cc1OC (stereo not drawn)	-9	-4%	-4%	.	?	-2	.
Cc1ccc(NC(=O)c2ccc(NS(=O)(=O)/C=C/c3ccccc3)cc2)nc1	15	-7%	-1%	-1%	?	1	.
COc1ccc(-c2csc(NC(=O)CSc3n[nH]c(N)n3)n2)cc1	31	.	13%	-3%	8%	12	.
COc1ccc(NCC(=O)N/N=C/c2cc([N+](=O)[O-])ccc2N2CCCC2)cc1	12	.	-7%	-1%	2%	9	.
CC(C)(C)C1=C(C#N)C(c2cccnc2)C(C#N)=C(N)O1 (stereo not drawn)	-3	6%	-1%	18µM*	-22%	7	i
Cc1c(Cl)ccc(S(=O)(=O)NCCCn2ccnc2)c1Cl	-7	11%	-7%	-3%	-18%	-4	.
NC(=S)N/N=C\c1c2ccccc2cc2ccccc12	1	8%	-16%	14µM*	-3%	0	i
NC(=S)N/N=C\c1ccccc1OCc1ccccc1	-16	10%	?	11µM*	-11%	-3	+
COc1ccc(C(=O)CC(=O)C(=O)Nc2cc(Cl)c(OC)cc2OC)cc1	-3	-10%	28%	?	1%	-1	+
Cc1cc(C)cc(NC(=S)Nc2ccccn2)c1	+	-12%	?	3.2µM*	12%	21	+
Cc1cc(Cl)ccc1NC(=O)NC1CCN(S(=O)(=O)c2ccc(F)cc2)CC1	2	9%	?	?	.	-5	?
Cc1cc(/C=N/NC(N)=S)c(C)n1-c1ccc(Cl)cc1	14	14%	4%	11µM*	?	15	i
N=c1sccn1CC(=O)Nc1ccc([N+](=O)[O-])cc1Cl	-3	-2%	114%	0%	8%	-2	.
COc1cccc(NC(=O)C2CCN(S(=O)(=O)c3ccc4c(c3)NC(=O)C(C)S4)CC2)c1 (stereo not drawn)	-8	11%	26%	-10%	?	-8	.
CCNC(=S)NN(c1ccccc1)c1ccccc1	9	2%	?	14µM*	.	6	+
c1ccc2c(CCNCc3ccc4c(c3)OCO4)c[nH]c2c1	-7	9%	73%	?	?	-1	i
SMILES	Shiga inhibitor	NS1 inh	Pf growth 96h	SARS PLpro yeast-1	Pf growth 48h	CHX counter	SARS PLpro yeast-2
CC1CC(C)CN(S(=O)(=O)c2ccc(NC(=O)C3CC(=O)N(Cc4ccccc4)C3)cc2)C1 (stereo not drawn)	-3	-4%	?	2%	?	-1	.
CCN(CC(=O)Nc1cc(C)nn1-c1nc(C)cc(C)n1)Cc1ccccc1	-17	-13%	4.1µM*	?	.	-4	i
CC1(c2nnc(Cc3ccccc3)o2)CC(c2ccc(OC(F)(F)F)cc2)=NO1 (stereo not drawn)	.	.	54%	10µM*	0%	.	i
Fc1cc(Cl)ccc1NC1=NCCCCC1	-6	-1%	14%	1%	19%	-1	.
Cc1ccc(C(=O)NC(=S)Nc2ccccc2N2CCCC2)cc1[N+](=O)[O-]	-1	17%	11%	?	-20%	5	+
CCN1C(=O)[C@H]2[C@@H](c3ccc(-c4ccc(Cl)c(Cl)c4)cc3)N[C@@](Cc3ccccc3)(C(=O)OC)[C@H]2C1=O	.	.	?	-3%	?	.	.
COc1ccc(N2CC(NS(=O)(=O)c3cccs3)CC2=O)cc1OC (stereo not drawn)	.	.	9%	3%	?	.	.
O=C(NCc1ccc(/C=N\NC(=O)C(=O)Nc2ccccc2Br)o1)C(=O)Nc1ccccc1	-2	14%	-16%	-2%	-5%	13	.
COc1ccc(NC(=O)c2ccco2)cn1	28	-1%	89%	0%	72%	11	.
Cc1ccccc1OCC(=O)OCC(=O)N1CCc2ccccc21	.	.	40%	0%	-20%	.	.
Cc1nn(-c2ccccc2)c(C)c1/C=N/NC(=O)CSc1nnc(SCc2ccccc2Cl)s1	42	-2%	?	?	30%	35*	+
CCC1CN(C(=O)NCc2ccccc2)c2ccccc2O1 (stereo not drawn)	-11	-6%	?	-1%	-6%	1	.
COc1ccc(C2=NNC(=O)CC2)cc1	7	-6%	0%	?	6%	5	i
CCN1CCCC1CN(Cc1cc2c(C)cc(C)cc2[nH]c1=O)C(=O)NC1CCCCC1 (stereo not drawn)	-3	17%	.	?	9.3µM*	-6	i
O=c1c(NCCc2ccc(Cl)cc2)c(-c2ccccc2)c1=O	-7	1%	?	-1%	?	5	.
O=c1cc(CO)oc(C(Nc2ccccn2)c2ccccc2Cl)c1O (stereo not drawn)	-8	.	?	13µM*	?	11	i
O=C(NCC1CC1)c1cc([N+](=O)[O-])cc([N+](=O)[O-])c1	-3	4%	20%	-1%	9%[0.00184 µM]	-6	.
Cc1c(C(=O)N2CCCCC2)c(S(=O)(=O)NCc2ccc(Cl)cc2)c(C)n1C	-10	-11%	-12%	15%	-8%	-2	.
Cc1cc(N)n(-c2ccc(Cl)cc2)n1	-7	4%	?	0%	-34%[5.75 µM]	-3	.
O=C(N/N=C/C1CC=CCC1)c1ccc(Cl)cc1O (stereo not drawn)	51	-13%	2.3µM*	11µM*	1%	28*	i
